The source made the active and inactive calls. Calls follow the shape of the dose curve; as a rule, active = well fitted activation curve with a large enough effect in the repeat runs; inconclusive = weak or mixed curves; inactive = flat fitted curve, though single readings scatter.
% is scaled to controls: 0 for no effect and ±100 for the full control effect.

The target of this test is KiSS-1 receptor (Homo sapiens) (UniProt Q969F8). Kind of test: Human kisspeptin (KISS1R) small molecule agonists, calcium flux assay in KISS1R-HEK293 cells (AID 1920064). Particulars: KISS1R-HEK293, calcium flux fluorescence, agonist; series mostly up to 76.8 µM; activation: at the top concentration. The source says: National Center for Advancing Translational Sciences [NCATS]
KiSS-1 receptor (Homo sapiens), sequence (Q969F8 whole entry, looked up): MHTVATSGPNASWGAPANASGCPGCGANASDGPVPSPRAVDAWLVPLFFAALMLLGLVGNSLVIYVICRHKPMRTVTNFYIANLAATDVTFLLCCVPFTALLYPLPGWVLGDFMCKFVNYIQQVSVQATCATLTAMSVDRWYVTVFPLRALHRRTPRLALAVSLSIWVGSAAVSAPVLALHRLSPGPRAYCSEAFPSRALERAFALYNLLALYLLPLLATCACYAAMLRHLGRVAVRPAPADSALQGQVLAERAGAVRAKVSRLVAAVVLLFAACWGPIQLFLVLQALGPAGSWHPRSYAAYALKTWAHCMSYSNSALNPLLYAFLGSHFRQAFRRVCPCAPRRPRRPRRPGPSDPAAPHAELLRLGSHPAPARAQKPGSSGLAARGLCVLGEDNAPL
Division of Preclinical Innovation [DPI]
U.S. Environmental Protection Agency [EPA]
National Institutes of Environmental Health Sciences [NIEHS]
National Toxicology Program [NTP]
U.S. Food and Drug Administration [FDA]
Kisspeptin and its receptor KISS1R play key roles in mammalian reproduction due to their involvement in the onset of puberty and control of the hypothalamic-pituitary-gonadal axis such as regulates GnRH release from the hypothalamus. The kisspeptin/KISS1R system also plays a direct role in peripheral organs (including the ovary, testis, uterus, and placenta) and is implicated in reproductive diseases such as miscarriage and polycystic ovary syndrome (PCOS). Abnormal KISS1R activity is associated with abnormal puberty, infertility, endometriosis, and hormone-dependent tumors. The KISS1 receptor (KISS1R, also called GPR54), a G-protein-coupled receptor (GPCR), acts (through phospholipase C) to increase intracellular inositol trisphosphate and then release intracellular calcium stores. Cell-based KISS1R-HEK293 assay is using HEK293 cells that have been genetically engineered to express the human KISS1R, which activity can be measured by calcium signaling. A compound/drug can activate (agonist) KISS1R that can be monitored by levels of intracellular calcium.
KISS1R-HEK293 cells developed by Codex Corp contain human KISS1R gene, which was stably integrated into HEK 293 cells. The compound activation can be detected by fluorescence intensity via calcium flux assay. This cell line has been used to screen the Tox21 10K compound library to identify agonists of KISS1R.
KISS1R-Hek293 cells were dispensed at 1500 cells/4uL/well in 1536-well black wall/clear bottom plates using a multidrop dispenser. After the assay plates were incubated at a 37 C/5% CO2 incubator for 18 hours, 4 microL of Calcium Dye Solution was added to each well. The plates were incubated at 37 C for 1 hour. And then 23 nL of compounds dissolved in DMSO, positive controls, or DMSO only was transferred to the assay plate by a pin tool station. The fluorescence intensity in the plates was measured using FDSS 7000EX kinetic plate reader with a filter set of Ex/Em=480/540 for 3 min at 1 sec intervals. Each test compound was measured at 15 concentrations and in triplicates.
On the technique in general: Calcium assays in cells follow changes in intracellular calcium, usually with a dye or a luminescent sensor.
`COc1ccc2cc(S(=O)(=O)N[C@H](CC(=O)N[C@H](Cc3ccc(CN4[C@H](C)CCC[C@@H]4C)cc3)C(=O)N(C)C(C)C)c3ccc4c(c3)OCO4)ccc2c1`: the “activation” value was -0.301% (inactive).
As to `NC(=O)N(O)[C@@H]1COc2cc(OCc3ccccc3)ccc21`, the “activation” value is 1.38% (inactive).
On the same count and under the same terms, the same measure for `COc1cc(C(C)(C)C)c(O)c(C(C)(C)C)c1`: 8.68% (inactive); for `O=C(Nc1ccccc1)OCC(CN1CCCCC1)OC(=O)Nc1ccccc1` (stereo not given): -1.23% [at 35.3 µM] (inactive).
Consider `O=C1c2ccccc2C(=O)N1CCc1noc(-c2ccc(CN3CCCCCC3)s2)n1`, for which the “activation” value was 2.6% (inactive).
`NCCCN1CCOCC1`: the “activation” value is -3.2% (inactive).
Still for that read-out and setting: the result for `CCOC(=O)OC(C)OC(=O)[C@@H]1N2C(=O)[C@@H](NC(=O)[C@H](N)c3ccccc3)[C@H]2SC1(C)C` (stereo not given in full) reads -0.46% [at 35.3 µM] (inactive).
With `C[N+](C)(C)CCOC(N)=O`, the “activation” value was 18.8% [at 35.3 µM] (inactive).
With `O=C(CS)OCCOC(=O)CS`, the “activation” value is 2.67% (inactive).
With `CCn1nc(C(=O)O)c(=O)c2cc3c(cc21)OCO3`, the “activation” value was -0.407% [at 35.3 µM] (inactive).
Consider `CN(C)C(=O)NC1(c2ccccc2)CCN(CC[C@@]2(c3ccc(F)c(F)c3)CN(C(=O)c3ccccc3)CCO2)CC1`, for which the “activation” value is 2.47% (inactive).
On to `CN[C@@H]1[C@@H](O)[C@@H](O[C@@H]2[C@H](O)[C@H](O[C@H]3OC(CN)=CC[C@H]3N)[C@@H](N)C[C@H]2N)OCC1(C)O` (stereo not given in full), for which the “activation” value is 2.15% [at 35.3 µM] (inactive).
On to `C=C(C)C(=O)OCCCCCCCCCCCCCCCCCC`, for which the activation is 1.35% [at 15.8 µM] (inactive).
With `COc1cccc2c1C(=O)c1c(O)c3c(c(O)c1C2=O)C[C@@](O)(C(=O)CO)C[C@@H]3O[C@H]1C[C@H](N)[C@H](O[C@@H]2CCCCO2)[C@H](C)O1`, the “activation” value is 6.32% [at 35.3 µM] (inactive).
Consider `CCCC(CC)CCCCCCCN` (stereo not given), for which the “activation” value is 3.37% (inactive).
As to `COc1cc(Cc2cnc(N)nc2N)cc(OC)c1OC`, the Potency result is “inactive”.
Regarding `FC1(F)C(F)(F)C(F)(F)C2(F)C(F)(F)C(F)(F)C(F)(F)C(F)(F)C2(F)C1(F)F` (stereo not given), the “activation” value is -1.21% [at 35.3 µM] (inactive).
For the compound `CCC(=O)c1ccc2c(c1)N(CCCN(C)C)c1ccccc1S2`, the “activation” value was -0.647% [at 35.3 µM] (inactive).
The same measure, in the same setting: the result for `c1ccc2sc(SN(C3CCCCC3)C3CCCCC3)nc2c1` reads 0.509% (inactive); that for `CN(C)[C@@H]1C(=O)C(C(N)=O)=C(O)[C@@]2(O)C(=O)C3=C(O)c4c(O)ccc(Cl)c4[C@@H](O)[C@H]3C[C@@H]12`, 1.61% [at 35.3 µM] (inactive).
With `CC(C)C(OC(=O)c1ccccc1)C(C)(C)COC(=O)c1ccccc1` (stereo not given), the “activation” value is -0.137% (inactive).
Turning to `CCCc1ncc(C[n+]2ccccc2C)c(N)n1`, the “activation” value was -0.867% [at 35.3 µM] (inactive).
As for `COc1ccc2nc(S(=O)Cc3ncc(C)c(OC)c3C)[nH]c2c1` (stereo not given), the Potency entry is “inactive”.
With `CCCC(=O)OCC`, the “activation” value was 0.96% (inactive).
On to `CC[C@@]1(c2ccccc2)NC(=O)N(C)C1=O`, for which the “activation” value was -1.67% [at 35.3 µM] (inactive).
As to `CO`, the “activation” value was -0.375% (inactive).
On the same count and under the same terms, the same measure for `O=C(Nc1ccc(S(=O)(=O)N2CCOCC2)cc1)c1cc(Cl)ccc1NS(=O)(=O)c1ccc(Cl)s1`: 1.05% [at 35.3 µM] (inactive).
On the same count and under the same terms, the same measure for `Cc1ccccc1N=Nc1ccc(N=Nc2c(O)ccc3ccccc23)c(C)c1`: 0.227% [at 35.3 µM] (inactive).
In the case of `CN1CCC(Nc2ncc3ncnc(Nc4ccc(F)c(Cl)c4)c3n2)CC1`, the “activation” value is 1.28% [at 35.3 µM] (inactive).
In the case of `CC(C)(CO)[C@@H](O)C(=O)NCCCO`, the “activation” value was -1.37% [at 35.3 µM] (inactive).
On to `Nc1nc(F)nc2c1ncn2[C@@H]1O[C@H](CO)[C@@H](O)[C@@H]1O`, for which the “activation” value is 2.25% [at 35.3 µM] (inactive).
`Cc1ccccc1N=C(N)N=C(N)N`: the “activation” value was -2.05% (inactive).
For `C1COCO1`, the “activation” value is -0.496% (inactive).
As for `CCCCCCCCCCCCN1CCCCCC1=O`, the “activation” value is -0.803% (inactive).
As to `COC(=O)Nc1nc2ccc(C(=O)c3ccccc3)cc2[nH]1`, the “activation” value is -2.11% [at 35.3 µM] (inactive).
Still for that read-out and setting: the same measure for `Oc1cccc2c(O)cccc12`: -0.535% (inactive); for `O=C1C=CC(=O)N1`: -1.31% (inactive).
On the same count and under the same terms, the result for `C=CC(=C)CCC=C(C)C` reads -0.194% (inactive); that for `CN(C)CC[C@@H](c1ccc(Br)cc1)c1ccccn1`, 0.147% [at 35.3 µM] (inactive).
In the case of `CC(C)=CC(C)(C)C`, the “activation” value is 0.675% (inactive).
